Test results: ChEMBL document CHEMBL3988442, “University of Dundee, Small-Polar-MMV Screening Library” (2021)

Assays:
[1] = molecular target: T1, Aspartate--tRNA(Asp/Asn) ligase (Mycobacterium tuberculosis (strain ATCC 25618 / H37Rv)) (UniProt P9WFW3); assay: Assay for Asp RNA synthetase-1 from Mycobacterium tuberculosis; type: functional; parameters: scale not given: direction of the effect not stated beside the values; conditions: 30 µM; also: in the data most compounds retested in dose-response had high values
T1 sequence (whole entry): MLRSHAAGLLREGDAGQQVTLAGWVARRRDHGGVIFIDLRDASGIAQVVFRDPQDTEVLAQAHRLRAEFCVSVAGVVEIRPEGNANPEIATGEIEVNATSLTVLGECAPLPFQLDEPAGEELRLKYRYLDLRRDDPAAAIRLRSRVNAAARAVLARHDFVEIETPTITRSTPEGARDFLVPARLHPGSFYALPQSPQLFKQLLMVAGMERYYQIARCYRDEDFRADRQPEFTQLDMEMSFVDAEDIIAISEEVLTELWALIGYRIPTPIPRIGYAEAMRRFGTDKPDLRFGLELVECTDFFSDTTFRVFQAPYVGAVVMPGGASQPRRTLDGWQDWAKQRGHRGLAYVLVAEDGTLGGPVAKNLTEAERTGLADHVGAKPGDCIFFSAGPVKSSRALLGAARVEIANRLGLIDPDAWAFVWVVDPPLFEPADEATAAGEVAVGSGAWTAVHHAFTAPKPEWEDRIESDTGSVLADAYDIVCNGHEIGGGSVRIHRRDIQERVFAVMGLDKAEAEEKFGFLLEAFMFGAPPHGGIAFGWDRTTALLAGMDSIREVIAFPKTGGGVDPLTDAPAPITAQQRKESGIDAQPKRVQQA

[2] = molecular target: Shiga toxin 2 (Escherichia coli O157:H7) (UniProt P09385+P09386); assay: E. coli 0.157:H7 Shiga Toxin SOP - stx2 screening assay; type: functional; parameters: scale not given: direction of the effect not stated beside the values; conditions: 30 µM

| SMILES | Percent Effect [1] [%] | Percent Effect [2] [%] |
| --- | --- | --- |
| Cn1cc(CN2CC[C@H](O)[C@@H]2Cc2ccncc2)cn1 | -1.6 | -6.08 |
| O=C(CCn1ccccc1=O)Nc1ccc(I)cc1 | 8.05 | -26.1 |
| CC(=O)NCC(=O)N1CC[C@H](OCC2CC2)[C@@H]1Cc1cccnc1 | 1.14 | 5.09 |
